In PubChem BioAssay AID1259418 (Broad Institute, 2018):
In all, about 3,400 compounds went through this assay and about 840 (25%) were called active. Another 11% or so got no clear call; they are omitted.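 Rule for the calls: active = fitted half-maximal concentration of signal decrease at or below twice the sample's top tested concentration; inconclusive = flat curve between -70 and -30 percent, or poor fit; inactive = flat within 30 percent, signal rise, or potency above limit.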 A selection follows. Measured potencies and affinities stand elsewhere.

Assay: T. gondii growth inhibition with IFN-gamma, dose response, cell-based, ME49Luc, HeLa, luciferase, 72 h (AID 1259418)
Conditions: T. gondii ME49Luc in IFN-y HeLa, active compounds read low, -100% = high-dose IFN-γ control wells; at 19.5 µM unless noted

Structure (SMILES) | max activity
COc1ccc(-c2nc(NC(C)CCc3ccccc3)c3ccccc3n2)cc1 (centres undefined) | 13.7% (inactive)
CCOc1ccc(S(=O)(=O)N2CCc3nc(-c4ccc(OC)cc4)sc3C2)cc1 | -25.8% [at 0.16 µM] (inactive)
Cc1nc(-c2ccc(F)cc2)sc1-c1ccc(SCc2ccccc2F)nn1 | -39.8% (inactive)
Clc1ccc(-c2nc(NCCCN3CCc4ccccc4C3)c3ccccc3n2)cc1 | -15.5% [at 0.16 µM] (inactive)
Cc1nc(OCC(=O)Nc2ccc(F)c(Cl)c2)c2ccccc2n1 | 21% [at 0.68 µM] (inactive)
COC(=O)/C=c1\sc2nc(=O)c(C)nn2c1=O | 25.1% [at 10 µM] (inactive)
Cc1nc(-c2ccc(F)cc2)sc1-c1ccc(SCc2ccc(Cl)cc2Cl)nn1 | -14.7% [at 5 µM] (inactive)
Cc1cccc(CSc2ccc(-c3sc(-c4ccc(F)cc4)nc3C)nn2)c1 | -11.3% [at 0.35 µM] (inactive)
Cc1cccc(OCC(=O)Nc2ccc(-c3nc(-c4ccccc4)co3)cc2)c1C | -18.6% [at 2.6 µM] (inactive)
COc1cccc(-c2ccc([C@H]3[C@H](CO)N4C(=O)CN(C(=O)c5cccnc5)C[C@@H]34)cc2)c1 | 25.9% (inactive)
Cc1ccccc1-c1ccc([C@H]2[C@@H](CO)N3C(=O)CN(C(=O)c4ccncc4)C[C@@H]23)cc1 | 27.7% (inactive)
COc1cccc(-c2ccc([C@@H]3[C@H]4CN(C(=O)c5cccnc5)CC(=O)N4[C@H]3CO)cc2)c1 | 12.1% (inactive)
O=C(c1cnccn1)N1CC(=O)N2[C@H](CO)[C@@H](c3ccc(/C=C/c4ccccc4)cc3)[C@H]2C1 | 28.4% (inactive)
Cc1ccccc1-c1ccc([C@@H]2[C@H](CO)N3C(=O)CN(C(=O)c4ccncc4)C[C@@H]23)cc1 | 29.6% (inactive)
O=C(CCC1N=C2c3ccccc3N=C(SCc3cc(=O)n4ccccc4n3)N2C1=O)NCc1ccc(F)cc1 (centres undefined) | 26.8% (inactive)
COc1ccc(-c2noc(-c3nnn(Cc4nc(-c5ccccc5OC)oc4C)c3C)n2)cc1OC | 11.4% [at 0.16 µM] (inactive)
COc1ccc(-c2nc3c(s2)CN(C(=O)Nc2ccc(C)cc2)CC3)cc1OC | -13% [at 0.35 µM] (inactive)
O=C1CCc2cc(S(=O)(=O)NCc3cccn3Cc3ccccc3F)ccc2N1 | 12.6% (inactive)
CCOC(=O)CSC1=Nc2ccccc2C2=NC(CCC(=O)NCc3ccc4c(c3)OCO4)C(=O)N12 (centres undefined) | 25.7% [at 2.6 µM] (inactive)
Cc1nc(OCC(=O)Nc2ccc(Cl)c(C(F)(F)F)c2)c2ccccc2n1 | 27.7% [at 0.35 µM] (inactive)
COc1ccc(-c2nc3c(s2)CN(C(=O)Nc2cc(C)ccc2OC)CC3)cc1 | 17% (inactive)
O=C(c1cnccn1)N1CC(=O)N2[C@H](C1)[C@H](c1ccc(-c3cccc(F)c3)cc1)[C@@H]2CO | 32.8% (inactive)
O=C(c1cnccn1)N1CC(=O)N2[C@H](CO)[C@@H](c3ccc(-c4cccc(F)c4)cc3)[C@H]2C1 | 46.4% (inactive)
Cc1oc(-c2cccc(Cl)c2)nc1CN1CCN(C(=O)NC2CCCCC2)CC1 | 20.5% [at 1.35 µM] (inactive)
CCOC(=O)Cc1ccc(NC(=O)Nc2ccc(-c3nc(-c4cc(C)ccc4C)co3)cc2)cc1 | 5.78% (inactive)

Structure (SMILES) | max activity
O=C(NCCc1csc(-c2ccccc2)n1)[C@H]1CSCN1C(=O)CCc1ccccc1 | 14.8% [at 5 µM] (inactive)
Cc1nc(OCC(=O)Nc2cccc(C(F)(F)F)c2)c2ccccc2n1 | -11.8% [at 2.6 µM] (inactive)
Cc1cccc(-c2nc(CN(c3ccccc3)S(=O)(=O)c3cccs3)c(C)o2)c1 | -12.1% [at 1.35 µM] (inactive)
CCOc1ccc(N(Cc2nc(-c3cccc(Cl)c3)oc2C)S(=O)(=O)c2cccs2)cc1 | 19.9% (inactive)
Cc1ccc(N(Cc2nc(-c3cccc(C)c3)oc2C)S(=O)(=O)c2cccs2)cc1 | -8.42% [at 0.16 µM] (inactive)
COc1ccc(-c2nc(N3CCCc4ccccc43)c3ccccc3n2)cc1 | 23.2% [at 10 µM] (inactive)
O=C(NCCc1ccccc1)Nc1ccc(-c2nc(-c3ccccc3)co2)cc1 | 87.9% (inactive)
O=C(CC1Nc2c3ccccc3nc(=S)n2C1=O)NCc1cccc(Cl)c1 (centres undefined) | -20.4% [at 2.6 µM] (inactive)
COc1ccc(-c2nc(N3CCN(c4ccccn4)CC3)c3ccccc3n2)cc1 | -11.1% [at 0.35 µM] (inactive)
COCC#Cc1ccc([C@H]2[C@H](CO)N3CCCCN(C(=O)NC4CCCC4)C[C@@H]23)cc1 | 30.1% (inactive)
Cc1ccc(Nc2nc(N)nc(CN3CCc4ccccc4C3)n2)cc1 | 19.9% [at 5 µM] (inactive)
CCc1nc(OCC(=O)Nc2cc(F)ccc2F)c2ccccc2n1 | 14.2% (inactive)
COCCn1cc2c(n1)C(CNC(=O)CS(C)(=O)=O)OCC2 (centres undefined) | 15.6% (inactive)
Cc1noc(C)c1C1CCCN1C(=O)Cn1nc(C(F)(F)F)c2c1CCCC2 (centres undefined) | -14% [at 0.35 µM] (inactive)
O=C(NCc1cccc(Cl)c1)c1ccc(-n2nc(C(F)(F)F)c3c2CCCC3)cc1 | -5.33% [at 0.68 µM] (inactive)
CCc1nc(-c2ccc(C(=O)N3CCC4(CC3)OCCO4)cc2)cs1 | 5.55% (inactive)
Cc1nc(-c2cccc(-c3noc(C(=O)N4CCC5(CC4)OCCO5)n3)c2)cs1 | 13.7% [at 2.6 µM] (inactive)
Cc1ccc(C)c(N2CCN(C(=O)c3ccc(-n4nc(C(F)(F)F)c5c4CCCC5)cc3)CC2)c1 | -23.2% (inactive)
O=C(c1ccc(Cn2cncn2)cc1)N1CCC(N2CCCCC2)CC1 | 4.24% [at 10 µM] (inactive)
COc1ccc(-c2nc(N3CCN(c4cccc(C(F)(F)F)c4)CC3)c3ccccc3n2)cc1 | 13.5% [at 5 µM] (inactive)
COc1ccc(-n2ncc3c(Nc4ccc(C)cc4)ncnc32)cc1 | 28.3% [at 0.68 µM] (inactive)
Cc1oc(-c2cccc(Cl)c2)nc1CN1CCN(C(=O)NC2CCCC2)CC1 | 17.3% [at 10 µM] (inactive)
Cc1ccc(-c2nc(CN3CCN(C(=O)NC4CCCCC4)CC3)c(C)o2)cc1 | 6.38% [at 5 µM] (inactive)
CCOc1ccc(-c2nc(CN3CCN(C(=O)NC4CCCCC4)CC3)c(C)o2)cc1 | -13.3% [at 0.16 µM] (inactive)
COc1ccc(CN2CCc3nc(SCc4nc(-c5cccc(C)c5)oc4C)[nH]c(=O)c3C2)cc1 | -7.54% [at 2.6 µM] (inactive)

Structure (SMILES) | max activity
O=C(CN1CCC2(CC1)N=C(c1ccc(Cl)cc1)C(=O)N2)Nc1ccc2c(c1)OCO2 | -13.7% [at 1.35 µM] (inactive)
Cc1ccc(C)c(-c2coc(-c3ccc(NC(=O)Nc4ccc(F)cc4)cc3)n2)c1 | -5.84% [at 0.35 µM] (inactive)
COc1cccc(CNC(=O)Nc2ccc(-c3nc(-c4cc(C)ccc4C)co3)cc2)c1 | 7.66% [at 0.16 µM] (inactive)
CCc1ccc(NC(=O)Nc2ccc(-c3nc(-c4ccccc4)co3)cc2)cc1 | 8.96% (inactive)
CCc1cccc(Nc2nc(-c3ccc(OC)cc3)nc3ccccc23)c1 | 18.8% [at 0.35 µM] (inactive)
Cc1cccc(-c2nc(Cn3c(=O)c4c(C)cc(C)nc4n(-c4ccccc4)c3=O)c(C)o2)c1 | -12.2% [at 0.35 µM] (inactive)
COc1ccc(NC(=O)Nc2ccc(-c3nc(-c4ccc(C)cc4C)co3)cc2)cc1OC | 23.8% (inactive)
Cc1ccccc1-c1nc(CN2CCN(C(=O)Nc3ccccc3C(F)(F)F)CC2)c(C)o1 | 9.13% [at 0.16 µM] (inactive)
COc1ccc(-c2nc(CN(c3ccc(C)cc3)S(=O)(=O)c3cccs3)c(C)o2)cc1 | -6.38% [at 0.16 µM] (inactive)
COc1ccc(N(Cc2nc(-c3ccc(OC(C)C)cc3)oc2C)S(=O)(=O)c2cccs2)cc1 | -11.1% [at 0.35 µM] (inactive)
CCOc1ccc(N(Cc2nc(-c3cccc(C)c3)oc2C)S(=O)(=O)c2cccs2)cc1 | 11.4% [at 10 µM] (inactive)
Cc1oc(-c2ccc(OC(C)C)cc2)nc1CN(c1ccccc1)S(=O)(=O)c1cccs1 | 21% (inactive)
CCOc1ccc(-c2nc(CN(c3ccc(OCC)cc3)S(=O)(=O)c3cccs3)c(C)o2)cc1 | 4% (inactive)
COc1ccc(N(Cc2nc(-c3ccc(C)cc3)oc2C)S(=O)(=O)c2cccs2)cc1 | 9.59% [at 0.35 µM] (inactive)
CC(C)NC(=O)CC1Nc2c3ccccc3nc(=S)n2C1=O (centres undefined) | 98.4% (inactive)
COc1ccc(C(=O)/C=C/c2cc(C(=O)O)cc3c2OCOC3)c(O)c1 | 24.8% [at 10 µM] (inactive)
CCn1cc(CN2CCCC2c2cc(C(C)C)on2)c2cc(OC)ccc21 (centres undefined) | 7.79% [at 2.6 µM] (inactive)
Cc1cccc(-c2nc(Cn3nnc(-c4nc(-c5cccc(Cl)c5)no4)c3C)c(C)o2)c1 | 8.17% [at 2.6 µM] (inactive)
O=C(C1CCC1)N1CC[C@H]2CN(Cc3cccc(Cl)c3)S(=O)(=O)[C@@H]2CC1 | -9.19% (inactive)
CCCc1ccc(S(=O)(=O)N2CCc3nc(-c4ccc(OC)cc4)sc3C2)cc1 | 13.1% [at 0.16 µM] (inactive)
O=C(Cc1ccccc1Cl)Nc1ccc(-c2nc(-c3ccccc3)co2)cc1 | 20.3% [at 2.6 µM] (inactive)
COc1ccccc1-c1nc(C)c(-c2ccc(SCc3ccc(F)cc3)nn2)s1 | 7.01% [at 0.35 µM] (inactive)
Cc1cnc(N2CCC3(CCN(CC4CC4)C3=O)CC2)nc1 | 44% (inactive)
Cc1cnc(N2CCC3(CCC(CC(=O)N4CC=CC4)CC3)CC2)nc1 | 19.8% [at 10 µM] (inactive)
